The supplement of paper PMC9950053
Structures can show the parent of a compound that is named as a salt.

These compounds were tested on Danio rerio larvae (5 dpf) (assay: habituation (activity change first vs second 5 min of 1-s interval sound, period 17) minus DMSO control (percentage points); higher = larger habituation measure than DMSO larvae). Settings: 10 µM; exposure time: 3 h pre-incubation + 3 h imaging.
Procedure: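 Wild-type 5 dpf zebrafish larvae (n=48 per drug, 96-well plates, 28.5 °C) were exposed to Tocris FDA-approved library compounds at 10 µM (0.1% DMSO) for 3 h before and 3 h during imaging. Images were taken every 6 s during visual (moving coloured lines) and acoustic stimuli, and larvae were tracked with the DeepLabCut-based Z-LaP Tracker. Each behavioural measure is the treated-group mean minus the DMSO vehicle control mean (n=844), in percentage points. This mapping covers compounds with 4-character plate codes.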

| Structure (SMILES) | habituation |
| --- | --- |
| Brc1c(NC2=NCCN2)ccc2nccnc12 | -6.57 |
| COc1ccccc1OCCNCC(O)COc1cccc2[nH]c3ccccc3c12 (stereo not given) [Carvedilol] | -0.0437 |
| CN1CC(=O)N2[C@H](c3ccc4c(c3)OCO4)c3[nH]c4ccccc4c3C[C@@H]2C1=O [Tadalafil] | -0.158 |
| CN1CCC[C@@H]1Cc1c[nH]c2ccc(CCS(=O)(=O)c3ccccc3)cc12 [Eletriptan hydrobromide] | 7.41 |
| Cc1ccsc1C(=CCCN1CCC[C@@H](C(=O)O)C1)c1sccc1C [Tiagabine hydrochloride] | 6.37 |
| Cc1nc(Nc2ncc(C(=O)Nc3c(C)cccc3Cl)s2)cc(N2CCN(CCO)CC2)n1 [Dasatinib] | -0.804 |
| CCOC(=O)C1=C(COCCN)NC(C)=C(C(=O)OC)C1c1ccccc1Cl (stereo not given) [Amlodipine besylate] | -2.71 |
| CNC(=O)c1ccccc1Sc1ccc2c(/C=C/c3ccccn3)n[nH]c2c1 [Axitinib] | 0.305 |
| CC1(C)O[C@@H]2[C@@H](CO[C@@]3(COS(N)(=O)=O)OC(C)(C)O[C@@H]23)O1 [Topiramate] | -1.06 |
| O=C(O[C@@H]1C[C@@H]2C[C@H]3C[C@H](C1)N2CC3=O)c1c[nH]c2ccccc12 [Dolasetron mesylate] | 1.05 |
| Nc1nc(F)nc2c1ncn2[C@@H]1O[C@H](CO)[C@@H](O)[C@@H]1O [Fludarabine] | -0.666 |
| CC#C[C@]1(O)CC[C@H]2[C@@H]3CCC4=CC(=O)CCC4=C3[C@@H](c3ccc(N(C)C)cc3)C[C@@]21C [Mifepristone] | -3.13 |
| COc1c(C)c2c(c(O)c1C/C=C(\C)CCC(=O)OCCN1CCOCC1)C(=O)OC2 [Mycophenolate mofetil] | 4.4 |
| COc1ccc(C[C@@H](C)NC[C@H](O)c2ccc(O)c(NC=O)c2)cc1 [Arformoterol tartrate] | -3.57 |
| CN(C)CC/C=C1/c2ccccc2COc2ccc(CC(=O)O)cc21 [Olopatadine hydrochloride] | -0.266 |
| CC(C)n1c(/C=C/C(O)CC(O)CC(=O)O)c(-c2ccc(F)cc2)c2ccccc21 (stereo not given) [Fluvastatin sodium] | 2.02 |
| Nc1cccc2c1CN(C1CCC(=O)NC1=O)C2=O (stereo not given) [Lenalidomide] | -0.218 |
| CCOC(=O)[C@H](CCc1ccccc1)N[C@H]1CCc2ccccc2N(CC(=O)O)C1=O [Benazepril hydrochloride] | 1.78 |
| O=C(NCC1CCCCN1)c1cc(OCC(F)(F)F)ccc1OCC(F)(F)F (stereo not given) [Flecainide acetate] | 0.225 |
| CN(CCOc1ccc(CC2SC(=O)NC2=O)cc1)c1ccccn1 (stereo not given) [Rosiglitazone] | 2.04 |

| Structure (SMILES) | habituation |
| --- | --- |
| CC[C@H](C)C(=O)O[C@H]1C[C@@H](C)C=C2C=C[C@H](C)[C@H](CC[C@@H]3C[C@@H](O)CC(=O)O3)[C@H]21 [Lovastatin] | -2.11 |
| COc1cc(Nc2c(C#N)cnc3cc(OCCCN4CCN(C)CC4)c(OC)cc23)c(Cl)cc1Cl [Bosutinib] | 1.4 |
| CC(c1cc2ccccc2s1)N(O)C(N)=O (stereo not given) [Zileuton] | 7.74 |
| COc1cc2nc(N3CCN(C(=O)c4ccco4)CC3)nc(N)c2cc1OC [Prazosin hydrochloride] | 0.443 |
| CN(C)CCC[C@@]1(c2ccc(F)cc2)OCc2cc(C#N)ccc21 [Escitalopram oxalate] | -6.32 |
| Cc1ccc(-c2cc(C(F)(F)F)nn2-c2ccc(S(N)(=O)=O)cc2)cc1 [Celecoxib] | -9.16 |
| CN1CCN2c3ncccc3Cc3ccccc3C2C1 (stereo not given) [Mirtazapine] | -1.26 |
| CN/C(=N\CCSCc1nc[nH]c1C)NC#N [Cimetidine] | 5.23 |
| C[C@]12CCC(=O)C=C1CC[C@@H]1[C@@H]2[C@@H](O)C[C@@]2(C)[C@H]1CC[C@]2(O)C(=O)CO [Hydrocortisone] | 4.44 |
| Cc1c(-c2ccc(O)cc2)n(Cc2ccc(OCCN3CCCCCC3)cc2)c2ccc(O)cc12 [Bazedoxifene acetate] | 0.95 |
| Nc1ncn([C@@H]2O[C@H](CO)[C@@H](O)[C@H]2O)c(=O)n1 [5-Azacytidine] | 0.429 |
| CC(C)C(=O)Nc1ccc([N+](=O)[O-])c(C(F)(F)F)c1 [Flutamide] | -15.4 |
| CCCN(CCC)S(=O)(=O)c1ccc(C(=O)O)cc1 [Probenecid] | 3.79 |
| COc1ccc([C@@H]2Sc3ccccc3N(CCN(C)C)C(=O)[C@@H]2OC(C)=O)cc1 [Diltiazem hydrochloride] | -0.219 |
| CCOc1nc2cccc(C(=O)O)c2n1Cc1ccc(-c2ccccc2-c2noc(=O)[nH]2)cc1 [Azilsartan] | 8.15 |
| COCCCOc1cc(C[C@@H](C[C@H](N)[C@@H](O)C[C@H](C(=O)NCC(C)(C)C(N)=O)C(C)C)C(C)C)ccc1OC [Aliskiren hemifumarate] | 8.44 |
| CC(C)(C)NC(=O)[C@@H]1C[C@@H]2CCCC[C@@H]2CN1C[C@@H](O)[C@H](Cc1ccccc1)NC(=O)[C@H](CC(N)=O)NC(=O)c1ccc2ccccc2n1 [Saquinavir mesylate] | -0.527 |
| CCC(=O)O[C@]1(C(=O)SCF)[C@H](C)C[C@H]2[C@@H]3C[C@H](F)C4=CC(=O)C=C[C@]4(C)[C@@]3(F)[C@@H](O)C[C@@]21C [Fluticasone propionate] | 2.72 |
| C/C(O)=C(\C#N)C(=O)Nc1ccc(C(F)(F)F)cc1 [Teriflunomide] | -2.85 |
| CCC(C)(C)C(=O)O[C@H]1C[C@@H](C)C=C2C=C[C@H](C)[C@H](CC[C@@H]3C[C@@H](O)CC(=O)O3)[C@H]21 [Simvastatin] | -1.02 |
